Screens from PubChem BioAssay.
MPTP block: inhibitors of mitochondrial permeability transition pore. isolated mouse mitochondria, Ca2+ swelling absorbance, 30 min. inhibition, % at 10 µM. 360,000 tested, 1.4% active;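 active = inhibition of 50% or more, scaled per plate between neutral and stimulator controls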;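 also: 0% = DMSO wells given calcium and 100% = 1 mM EGTA wells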
rCAG binder: molecules binding r(CAG) RNA repeats. inhibition, % at 3 µM. r(CAG) RNA repeat, TO-PRO-1 dye displacement fluorescence. AID 651821. 370,000 tested, 1.3% active;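 active = inhibition above the plate cutoff, the mean of all test compounds on that plate plus 3 SD, cut at about 35% in these data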;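 also: 0% = DMSO alone and 100% = 100 µM mitoxantrone as full dye displacement; higher means more dye released from RNA so lower well fluorescence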
KLK7 zymogen act: proKLK7 (human) activation, primary screen; purified proKLK7, EDANS-DABCYL substrate fluorescence; 100% is mature enzyme control, 0% vehicle; P49862; activation, % at 7 µM; 370,000 tested, 0.9% active;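 active = activation above the mean of all tested compounds plus 3 SD, computed per campaign excluding outliers beyond control limits, cut at about 13% in these data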
ADAM17 inh: inhibitors of human ADAM17; recombinant ADAM17, EDANS/DABCYL FRET peptide cleavage; inhibition, % at 6.95 µM; 370,000 tested, 0.83% active;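 active = inhibition above the mean of compounds lying between control limits plus 3 SD, set per campaign, cut at about 8.5% in these data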;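 also: 0% = DMSO-only wells as the low control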
Target sequence (P78536 215-824 limits assumed): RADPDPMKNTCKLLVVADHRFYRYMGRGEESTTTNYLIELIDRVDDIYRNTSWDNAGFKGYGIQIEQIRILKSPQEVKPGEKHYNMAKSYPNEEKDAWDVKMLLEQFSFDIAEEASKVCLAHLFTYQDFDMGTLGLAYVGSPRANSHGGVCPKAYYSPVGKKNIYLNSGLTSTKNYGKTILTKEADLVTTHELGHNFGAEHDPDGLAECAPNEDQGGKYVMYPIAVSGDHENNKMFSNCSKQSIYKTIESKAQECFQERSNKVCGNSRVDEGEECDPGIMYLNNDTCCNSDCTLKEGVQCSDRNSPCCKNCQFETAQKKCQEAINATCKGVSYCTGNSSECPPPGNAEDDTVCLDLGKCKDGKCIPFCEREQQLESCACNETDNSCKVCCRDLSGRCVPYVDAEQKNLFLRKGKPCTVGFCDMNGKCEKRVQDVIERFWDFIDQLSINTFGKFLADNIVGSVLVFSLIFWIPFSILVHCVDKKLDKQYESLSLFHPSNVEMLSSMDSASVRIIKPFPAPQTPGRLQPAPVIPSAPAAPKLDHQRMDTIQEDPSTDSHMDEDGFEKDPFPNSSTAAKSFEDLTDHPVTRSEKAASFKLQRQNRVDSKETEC
Pemphigus Ab inh: human desmoglein-3 autoantibody binding inhibition; 310,000 tested, 0.48% active; AID 588358; P32926; binding (percent of control), % at 10 µM; DSG3-coupled beads, scFv-anti-DSG3-GFP binding, flow cytometry; stronger effect = lower value;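 active = binding more than 3 SD below its plate's average and above zero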;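 also: hits lower antibody fragment binding to DSG3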
ADAM10 inh: ADAM10 inhibition, QFRET primary screen; inhibition, % at 7 µM; 370,000 tested, 0.62% active; O14672; AID 720582; recombinant ADAM10, EDANS/DABCYL FRET peptide cleavage, 3 h;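 active = inhibition above a per-campaign cutoff equal to the mean of compounds falling between control-based bounds plus 3 SD, cut at about 20% in these data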;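 also: 0% = DMSO wells while the 100% control is not disclosed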
rCAG bind conf: r(CAG) RNA repeat binding, confirmation; shares compounds with rCAG binder; TO-PRO-1 dye displacement fluorescence; inhibition, % at 3 µM; 4,300 tested, 70% active; AID 652065;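 active = inhibition above a per-plate cutoff, the mean inhibition of sample wells plus 3 SD, cut at about 35% in these data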;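 also: loss of TO-PRO-1 fluorescence as compound displaces dye from 1x1 AA loop RNA; 0% = DMSO only wells and 100% = 100 µM mitoxantrone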
dCAG dye counter: DNA CAG dye complex inhibition counter-screen | shares compounds with rCAG binder | d(CAG) DNA oligo TO-PRO-1 dye displacement, fluorescence | inhibition, % at 3 µM | 4,300 tested, 94% active | AID 652068;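 active = inhibition above its plate's cutoff, the mean test-well inhibition plus 3 SD, cut at about 4.8% in these data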;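 also: 0% = DNA dye mix with DMSO and 100% = 100 µM mitoxantrone; hits displace the dye from DNA and so lower well fluorescence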
DNA CAG DR: counter-screen for rCAG binders: inhibitors of DNA CAG TO-PRO-1 complex | shares compounds with rCAG binder | DNA CAG/GTC duplex TO-PRO-1 dye displacement fluorescence | IC50, µM | 250 tested, 20% active | AID 686960; in the data active = IC50 below about 10 µM
Starred values were filed as active, the others as inactive; i = inactive; nt = no result given. This is a sample that favours compounds with a hit; in the whole collection about 4.7% have one here.

SMILES | MPTP block | rCAG binder | KLK7 zymogen act | ADAM17 inh | Pemphigus Ab inh | ADAM10 inh | rCAG bind conf | dCAG dye counter | others
COc1cc(NS(=O)(=O)c2ccc(NC(=O)COc3ccc(C)cc3)cc2)nc(OC)n1 | 4 | 38* | 0 | -6 | 104 | 0 | 27 | 10*
CCc1nnc(NS(=O)(=O)c2ccc(NC(=O)c3cccc([N+](=O)[O-])c3)cc2)s1 | -1 | 45* | 0 | -3 | 100 | 1 | 27 | 4.9*
O=C(Nc1cccc(C(=O)Nc2ccccc2C(=O)O)c1)c1cccc(Cl)c1 | 11 | 60* | 0 | 1 | 112 | 5 | 55* | 18*
COC(=O)c1sc(N2C(=O)C(=O)/C(=C(/O)c3ccccc3)C2c2ccco2)nc1C (centres undefined) | 2 | 37* | 0 | 2 | 103 | -4 | 31 | 6.3*
FCCCOc1ccc(-c2ccnc3ncnn23)cc1 | -2 | -2 | 3 | i | 110 | i | nt | nt
COc1ccc2c(c1)OC[C@H]1[C@H]2N2C(=O)c3cc(OC)c(OC)cc3NC(=O)[C@@]2(C)[C@H]1c1ccccc1 | 1 | 20 | 0 | -2 | 95 | -7 | nt | nt
C=C(C)CSc1nc2sc3c(c2c(=O)n1C1CCCCC1)CCN(C)C3 | 1 | 2 | -5 | -63 | 101 | -256 | nt | nt
CC(C)(C)c1ccc(C2=CC(c3ccccc3)n3ncnc3N2)cc1 (centres undefined) | -1 | nt | nt | nt | 101 | nt | nt | nt
Cc1ccc(NC(=O)Cn2nnc3ccccc3c2=O)cc1C | -2 | 3 | 0 | -2 | 115 | 1 | nt | nt
COc1cc(NS(=O)(=O)c2ccc(NC(=S)NC(=O)COc3ccccc3OC)cc2)nc(OC)n1 | -1 | 44* | 0 | 1 | 103 | 5 | 59* | 24*
CCC(C)c1ccc(OCC(=O)Nc2cccc(C(=O)Nc3ccc(C(=O)O)cc3)c2)cc1 (centres undefined) | -1 | 75* | -10 | 3 | 123 | 0 | 75* | 39*
CCn1c2ccccc2c2cc(NC(=O)CSc3nccc(=O)[nH]3)ccc21 | 2 | 44* | -4 | -24 | nt | -59 | 40* | 16*
O=C1CS(=O)(=O)N(Cc2ccc(F)cc2)c2ccccc21 | -2 | 41* | 0 | 3 | 94 | 10 | 7 | 4.5*
Cc1ccccc1CN1CCCCC(NC(=O)c2cccc(F)c2)C1=O (centres undefined) | nt | 1 | 0 | -2 | nt | -2 | nt | nt
O=S(=O)(Nn1c(O)c(C=C2N=c3ccccc3=N2)sc1=S)c1ccccc1 | 8 | 89* | 0 | -14 | 85 | -25 | 72* | 37*
CNC(=S)Nc1cc(S(=O)(=O)Nc2cc(Cl)ccc2Cl)ccc1N1CCCC1 | 2 | 37* | 0 | -4 | 104 | 2 | 43* | 19*
C[C@H]1C[C@H]2[C@@H]3CCC4=CC(=O)C=C[C@]4(C)[C@@]3(F)[C@@H](O)C[C@]2(C)[C@@]1(O)C(=O)CO | nt | 0 | 0 | -5 | 95 | 2 | nt | nt
CCCCc1cc(=O)oc2c(C)c(OCC(=O)N3CCC(C(=O)O)(c4ccccc4)CC3)ccc12 | 0 | 40* | 1 | -72 | 101 | -291 | 52* | 13*
COCC(=O)Nc1cc(Cl)ccc1C | -1 | -2 | 0 | -2 | 71 | -4 | nt | nt
Cc1cccc(SCC(=O)Nc2ccc3c(c2)OCCO3)c1 | -1 | -6 | 0 | -4 | 96 | 0 | nt | nt
CC(=O)Nc1nc(-c2ccc(Br)s2)cs1 | -1 | 3 | 0 | -1 | nt | 5 | nt | nt
O=C(CSc1nnc(Nc2ccccc2F)s1)c1cc2ccccc2o1 | 1 | 14 | 0 | 1 | 101 | 6 | nt | nt
COc1cc(C2c3sc(=O)[nH]c3SC3C(=O)N(c4ccc(Br)cc4)C(=O)C32)ccc1O (centres undefined) | 2 | 38* | 2 | -1 | 99 | 0 | 23 | 8.2*
COc1cc2c(c(OC)c1OC)C(c1ccc(C)cc1)CC(=O)O2 (centres undefined) | 0 | 2 | 1 | 1 | 105 | 7 | nt | nt
Cc1ccc(-n2cccc2/C=C2/C(=N)N3C(=NC2=O)SN=C3S(C)(=O)=O)cc1 | 42 | 89* | 0 | -2 | 87 | -6 | 84* | 50*
SMILES | MPTP block | rCAG binder | KLK7 zymogen act | ADAM17 inh | Pemphigus Ab inh | ADAM10 inh | rCAG bind conf | dCAG dye counter | others
CCOC(=O)c1c(NC(=O)/C=C/C(=O)O)sc(C)c1-c1ccc(F)cc1 | -1 | 32 | 0 | 0 | 87 | -9 | nt | nt
O=C(NCCCN1CCOCC1)c1ccccc1NS(=O)(=O)c1cc([N+](=O)[O-])ccc1Cl | 1 | 27 | -1 | 1 | 107 | -6 | nt | nt
NCC(=O)NCC(=O)NC[C@H]1O[C@@H](n2cnc3c(N)ncnc32)[C@H](O)[C@@H]1O | 10 | -1 | 0 | -8 | 106 | -12 | nt | nt
CC[C@@H](C)[C@H](NC(=O)Cc1c(C)c2c(cc(C)c3c(C)c(C)oc32)oc1=O)C(=O)O | 2 | 35* | 9 | -115 | 104 | -448 | 32 | 5.7*
Cc1cc2c(c(=O)o1)[C@@]1(C(=O)N(c3ccccc3)c3ccccc31)C1=C(CCCC1=O)O2 | nt | 3 | 0 | -3 | nt | -3 | nt | nt
COc1cc(/C=N/N=C2/NC(=O)C(CC(=O)O)S2)ccc1OCc1ccc(Cl)cc1 (centres undefined) | 2 | 54* | 0 | 6 | 125 | 3 | 38* | 10*
CCc1nnc(NS(=O)(=O)c2ccc(NC(=O)/C=C/c3ccc(F)cc3)cc2)s1 | 4 | 73* | 0 | 3 | 88 | 4 | 50* | 20*
COc1ccc(NS(=O)(=O)c2ccc(NS(=O)(=O)c3ccc(SC)cc3)cc2)c(OC)c1 | -1 | 38* | 0 | 1 | 102 | 13 | 43* | 13*
CC(C)N(CC#CCC(O)(c1ccccc1)C1CCCC1)CCO (centres undefined) | -1 | -7 | 0 | -6 | 97 | 6 | nt | nt
COc1cc2c(cc1OC)C(C(=O)O)C(c1ccc3c(c1)OCO3)N(C)C2=O (centres undefined) | nt | 4 | 0 | 1 | nt | 3 | nt | nt
Cc1[nH]c2ccccc2c1/C=N/NC(=O)c1cccc(S(=O)(=O)Nc2ccccc2Cl)c1 | 0 | 48* | -1 | -1 | 106 | 4 | 63* | 21*
CSc1nc(=S)c2[nH]c(=S)[nH]c2[nH]1 | -1 | 65* | 0 | 4 | 83 | 10 | 68* | 30* | DNA CAG DR=9.3*
O=C(COC(=O)c1c2c(nc3ccccc13)/C(=C\c1ccco1)CC2)NC1CCCC1 | 1 | 60* | 0 | -9 | 86 | -30 | 59* | 33*
Cc1c(CCC(=O)N[C@@H](C)C(=O)O)c(=O)oc2cc3oc4c(c3cc12)CCCC4 | 1 | 28 | -1 | -64 | 95 | -150 | nt | nt
